The experiment concerns PXR homodimer (NR concentration 270 nM). In words: PBM binding z-score (relative to random genomic background probes); higher = stronger binding; sequences stand for … in GC…GCGATTGACAGCGTAGAATGAAGG
In short, it runs like this: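 Binding z-scores were set against random background probes. The data came from custom Agilent 4×180K protein-binding microarrays carrying double-stranded probes with 34-nt variable regions, incubated 1 h with ligand-free nuclear receptor dimers. Partner-specific antibodies detected binding, and scanned fluorescence was regression-normalized.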
The sequence ATCTCTAGGTAAAGATAGTTCGGTGAATGCAAAT had a PBM binding z-score of 0.511.
On to TCTAGCAGTCCAGAGGGTCACTCAAGAGGTACGG, for which the PBM binding z-score was -0.406.
In turn, CCTAGCAGGCCAATCTGGGACACTCAAGGCTTGA came in with a PBM binding z-score of -0.916.
As for TCTGACAGGTGAAGGTAACTCAGGTACGCAGTCG, the figure is -0.371; as for TATACAGGCTCAAAGGCCAGAGTACGAATGTCGA, -0.323; as for GGAACGAGGGCATTCGAGTTAATAGCATGGCGAT, 0.437.
Next, CCTACTGGGCCAATGGTCATTGATTCCAATGCTC: -0.689; GCTGCTAGGTCAACTGATGGTCGGCTAAAGCTCG: -0.734.
Next, ACTCGGAGGACCAAGGTCAGAGCTACGCCAGTGA: 0.0514.
In the case of GGAACGAAGGCAAAGTTGATAGCATCTGTCGACG, the PBM binding z-score is -0.569.
As for GGAACGAGGGCATGCGAGTTGATAGCATGGCGAT, the figure is 0.407.
Sequence TCTTGTAGATCACGCAGGTTAAGAAAGCCTGAGT yielded a PBM binding z-score of 0.000906.
Next, TCTTGTAGAACAAGCAGGTTAAGAAAGCCTGAGT: 0.0921; AATACCGGGTCATCGTAGGCCAGAGTACGCACAG: 0.459.
Next, CCTAGCAGGCCAATCTGAGTCACTCAAGGCTTGA: -0.519; AGTCAAAGTTCATCTAGGTAAGGTAAGATATGCT: 5.75.
As for AGAACAAGGGCAATGAGTTGATAGCACGGGTGGC, the figure is 4.14.
In turn, CAAACTAGGGCACAGAGGTCAAAGTCCGTGCGTA showed a PBM binding z-score of 8.42.
Next, ATCGAAAGGTCGACGGGGTGAGTATACACCGTTT: 1.33.
As for TAGCCGAGGTCATGGGCCAGTATACCACGCGAAC, the figure is 0.728; as for TCTAGTTGGTCACGGAGGTAACACACGACGGGTA, 0.258; as for CCTACTGGGCCAGGGTCATTGATCAGTCAAAGCA, 0.381.

For the origin of these results see the supplement of paper PMC6555819.
